Screens from PubChem BioAssay.
EBV gp42 block = EBV gp42 inhibition | Q1HVG2 | 220,000 tested, 0.42% active | Fluorescence polarization binding assay, mP read-out | inhibition, % (tested at 21.74 µM); in the data active = inhibition above about 50%
E coli Lon inh = E. coli protease La inhibition | inhibition, % at 7.94 µM | purified E. coli Lon protease, fluorescence polarization | 360,000 tested, 0.42% active | P0A9M0; in the data active = inhibition above about 13%, passing the limit was not always enough;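 also: 0% = enzyme with probe and DMSO and 100% = no enzyme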
MEX-5 binding = C. elegans MEX-5 TCR-2 RNA binding activity; activity score (negative = inhibition of binding), % at 10 µM; MEX-5/FITC-TCR2 RNA binding, fluorescence polarization; active compounds read low; 300,000 tested, 0.38% active;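 active = inhibition past about -25% in most replicates, and total fluorescence under double the plate's negative control median, limit read from the data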;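 also: 0% = DMSO and -100% = 5 µM competing unlabeled TCR2 RNA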
MCL1-BIM inh = disrupts human MCL1 binding to BIM-BH3 peptide | 320,000 tested, 0.68% active | AID 2057 | inhibition, % at 10.9 µM | GST-MCL1 / FITC-Bim-BH3 fluorescence polarization | Q07820;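 active = inhibition above the mean inhibition of all tested compounds plus 3 SD, set per campaign, cut at about 40% in these data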;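 also: 0% = DMSO wells and 100% = unlabeled Bim-BH3 peptide control; higher means more loss of mP so more displacement of Bim peptide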
Bcl-xL primary = inhibitors of human Bcl-xL; 320,000 tested, 0.7% active; AID 2129; GST-Bcl-xL / FITC-Bim BH3 peptide fluorescence polarization; Q07817; inhibition, % at 10.9 µM;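 active = inhibition above the mean of all tested compounds plus 3 SD, cutoff set per campaign, cut at about 30% in these data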;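 also: 0% = DMSO wells and 100% = unlabeled Bim-BH3 peptide competitor; inhibitors lower millipolarization by displacing the labeled peptide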
GLD-1 TGE inh = GLD-1-TGE RNA interaction inhibition (C. elegans); Q17339; purified GLD-1 + fluorescein TGE RNA, fluorescence polarization; inhibition, % at 5.96 µM; 320,000 tested, 0.44% active; AID 2280;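 active = percent inhibition above a per-plate cutoff, the plate mean of test compounds plus 3 SD, cut at about 30% in these data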;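 also: 0% = DMSO wells with GLD-1 and probe and 100% = wells lacking GLD-1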
Target sequence (Q17339 whole entry, looked up): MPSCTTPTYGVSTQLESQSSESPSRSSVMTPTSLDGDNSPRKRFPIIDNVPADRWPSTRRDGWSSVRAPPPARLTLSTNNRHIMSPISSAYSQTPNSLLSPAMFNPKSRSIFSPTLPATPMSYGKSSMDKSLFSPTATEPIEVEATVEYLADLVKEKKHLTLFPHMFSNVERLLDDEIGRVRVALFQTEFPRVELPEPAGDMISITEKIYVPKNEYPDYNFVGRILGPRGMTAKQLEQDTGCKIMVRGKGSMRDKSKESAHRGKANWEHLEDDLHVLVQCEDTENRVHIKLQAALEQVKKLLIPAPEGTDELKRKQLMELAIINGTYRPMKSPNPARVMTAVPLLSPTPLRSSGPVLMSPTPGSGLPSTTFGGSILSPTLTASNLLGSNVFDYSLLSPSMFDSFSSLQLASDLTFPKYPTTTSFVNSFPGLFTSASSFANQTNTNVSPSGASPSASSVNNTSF
GLD1 RNA confirm = GLD-1 TGE RNA interaction inhibition, confirmation; shares compounds with GLD-1 TGE inh; GLD-1/FL-TGE RNA fluorescence polarization, biochemical; inhibition, % at 5.96 µM; 550 tested, 10% active;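 active = average inhibition across triplicates above the hit cutoff set in the primary screen, cut at about 32% in these data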;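 also: 0% = GLD-1 with RNA probe and DMSO and 100% = wells lacking GLD-1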
Starred values were filed as active, the others as inactive. The list is not random: actives were taken first. Their share in the collection is about 1.5%.

CC(C)(C)c1ccccc1NC(=O)CN1C(=O)NC2(CCCCCC2)C1=O was read as E coli Lon inh -9, MCL1-BIM inh -8, Bcl-xL primary -4 and GLD-1 TGE inh -4.
For COC(=O)c1cc(COC(=O)CNC(=O)c2ccc(Br)cc2)oc1C the results were E coli Lon inh -5 and GLD-1 TGE inh 2.
CN1CCN(c2nc3nonc3nc2N2CCN(C)CC2)CC1 was read as EBV gp42 block -6, E coli Lon inh 8, MEX-5 binding -5, MCL1-BIM inh 29, Bcl-xL primary 33*, GLD-1 TGE inh 35* and GLD1 RNA confirm 4.
For C=CCN1C(=O)N/C(=C/c2ccc(C)o2)C1=O the results were EBV gp42 block -7, E coli Lon inh 12, MEX-5 binding -4, MCL1-BIM inh 24, Bcl-xL primary 16, GLD-1 TGE inh 42* and GLD1 RNA confirm -14.
Cc1ccc(C)c(NC(=S)NCc2ccc3[nH]c4c(c3c2)CCCC4)c1 was read as EBV gp42 block 2, E coli Lon inh 0, MEX-5 binding 1, MCL1-BIM inh 15, Bcl-xL primary 55*, GLD-1 TGE inh 59* and GLD1 RNA confirm -4.
Cn1c(CC(=O)Nc2ccccc2F)nnc1SCC(=O)NC1CCCCC1 was read as E coli Lon inh -6, MEX-5 binding 2, MCL1-BIM inh 3, Bcl-xL primary 2 and GLD-1 TGE inh -8.
For N#CCCN(C(=O)COC(=O)c1cc(=O)[nH]c2ccccc12)c1ccccc1 the results were E coli Lon inh -4 and GLD-1 TGE inh 3.
Screening CCOC(=O)CNc1c(-c2ccc(Cl)cc2)nc2cnccn12 returned EBV gp42 block 21, E coli Lon inh 1, MEX-5 binding -8, MCL1-BIM inh 26, Bcl-xL primary 28 and GLD-1 TGE inh 1.
`N#C/C(C(=O)N1CCOCC1)=c1/s/c(=C\c2ccccn2)c(=O)n1-c1ccccc1` gave EBV gp42 block 8, E coli Lon inh 9, MEX-5 binding -7, MCL1-BIM inh 43*, Bcl-xL primary 43*, GLD-1 TGE inh 33* and GLD1 RNA confirm 6.
`O=C(N/N=C/c1cc([N+](=O)[O-])ccc1O)c1cccc2ccccc12` gave E coli Lon inh 2, MEX-5 binding -4, MCL1-BIM inh 18, Bcl-xL primary 8 and GLD-1 TGE inh 1.
`CC1CCCCN1Cc1c(O)ccc2c(=O)c(-c3ccccc3)coc12` (configuration not stated) gave E coli Lon inh 1, MEX-5 binding 1, MCL1-BIM inh 41*, Bcl-xL primary 36*, GLD-1 TGE inh 42* and GLD1 RNA confirm -1.
Screening CCOC(=O)C1=C(O)c2ccccc2C(=O)/C1=C\c1ccc(C)cc1 returned EBV gp42 block -1, E coli Lon inh -10, MCL1-BIM inh 43*, Bcl-xL primary 37*, GLD-1 TGE inh 57* and GLD1 RNA confirm -6.
Cc1cc2cc(CNC(=O)C3CCCC3)ccc2n1C was read as EBV gp42 block -10, E coli Lon inh 6, MEX-5 binding 1, MCL1-BIM inh 27, Bcl-xL primary 29, GLD-1 TGE inh 37* and GLD1 RNA confirm 6.
`CCOC(=O)C1CCN(C(=O)c2ccc3c(c2)NC(=O)/C(=C\c2ccc(C)cc2)S3)CC1` gave E coli Lon inh -6, MEX-5 binding inconclusive, MCL1-BIM inh 42*, Bcl-xL primary 37*, GLD-1 TGE inh 35* and GLD1 RNA confirm 19.
`Cc1c(O)ccc(-c2n[nH]c(C(=O)O)c2-c2nc3ccccc3s2)c1O` gave EBV gp42 block -16, E coli Lon inh 1, MEX-5 binding -58*, MCL1-BIM inh 14, Bcl-xL primary 11, GLD-1 TGE inh 44* and GLD1 RNA confirm 51*.
Screening O=C1C2C3C=CC(C4CC34)C2C(=O)N1/N=C/c1ccc(-c2ccc(Cl)cc2[N+](=O)[O-])o1 (configuration not stated) returned EBV gp42 block 10, E coli Lon inh 5, MEX-5 binding 2, MCL1-BIM inh 18, Bcl-xL primary 16 and GLD-1 TGE inh 15.
COc1ccc(OCC(=O)NNC(=S)NC(=O)c2ccc(Br)o2)cc1 was read as E coli Lon inh -1, MEX-5 binding -1, MCL1-BIM inh 12, Bcl-xL primary 11 and GLD-1 TGE inh -1.
